GLP1R inv ag – acts as inverse agonist at human GLP-1 receptor | HEK293 GLP-1R CRE-luciferase, luminescence, 24 h; GLP-1R form is constitutively active | Potency, µM (doses to about 38.3 µM), for the others: top-dose activity change, negative = inhibition, usual class: inhibitors | hit rate 1.6% among 410,000; further: on the % scale 0 is the no-effect control and ±100 the full control effect; nearly all actives have a fitted effect of over 55% in size
Target sequence (P43220 whole entry, looked up): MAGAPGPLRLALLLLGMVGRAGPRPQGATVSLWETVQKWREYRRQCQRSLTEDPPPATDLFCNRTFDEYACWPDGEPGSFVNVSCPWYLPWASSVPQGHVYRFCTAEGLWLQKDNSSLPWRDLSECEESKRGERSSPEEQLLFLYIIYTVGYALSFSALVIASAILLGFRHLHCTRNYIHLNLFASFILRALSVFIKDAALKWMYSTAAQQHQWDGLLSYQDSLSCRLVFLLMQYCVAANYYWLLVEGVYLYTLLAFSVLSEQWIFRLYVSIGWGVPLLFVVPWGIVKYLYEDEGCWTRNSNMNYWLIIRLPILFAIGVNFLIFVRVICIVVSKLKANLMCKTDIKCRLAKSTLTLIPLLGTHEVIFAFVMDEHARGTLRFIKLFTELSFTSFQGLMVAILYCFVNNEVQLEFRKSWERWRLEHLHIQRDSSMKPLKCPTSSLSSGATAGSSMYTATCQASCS
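qHTS in 1536-well format: reporter HEK293 cells expressing constitutive GLP-1R activity in DMEM + 10% Nu serum, 24 hr with compounds at 37 deg C, luminescence read after 12 min with detection reagent.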
BRCA1 expr up – activators of BRCA1 expression; MCF7-BRCA1-FFLuc reporter, luminescence, 48 h; response scale: scaled: vehicle 0%, 10 µM genistein 100%; Potency, µM (doses to about 46.1 µM), for inactives: top-dose activation, most hits filed as activators; hit rate 1.1% among 380,000; AID 624202; further: nearly all actives have a fitted effect of over 80% in size
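Cells: MCF7-BRCA1-FFLuc, 2000/well. Exposure: 48 h, 37 °C, 5% CO2. Read: luminescence, 15 min post-substrate. Controls: genistein 10 microM (maximal activation), DMSO (neutral).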
HEK293 tox – cytotoxic in the GLP-1 receptor inverse agonist counter-screen | AID 624418 | Potency, µM (top dose mostly 38.3 µM), for the others: at the highest dose activity change, negative = inhibition, hits mostly inhibitors | HEK293 cAMP-luciferase reporter cells, luminescence, 24 h | hit rate 0.13% among 410,000;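 further: loss of luciferase light is scored as toxicity; on the % scale 0 is the no-effect control and ±100 the full control effect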
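1536-well qHTS counterscreen of the MLSMR; 200 cells/uL, 12 h pre-incubation, 23 nL cpd, 24 h at 37 deg C 5% CO2, luciferase detection reagent, 12 min RT, luminescence. Inhibition = undesired.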
GLP1R ag – agonists of human GLP-1 receptor | P43220 | HEK293 GLP-1R CRE-luciferase, luminescence, 4-6 h; cells express a hypersensitive GLP-1R form | Potency, µM (highest dose often 45.6 µM), inactives show at the top dose activation, usual class: activators | hit rate 0.007% among 380,000 | AID 624172; further: % of control where 0% means no effect
Mito fusion yeast – blocks mitochondrial division or promotes mitochondrial fusion; Potency, µM (highest dose often 46.1 µM), for the others: top-dose growth rescue (activation), actives largely listed as activators; S. cerevisiae fusion-defective mutant growth rescue, CellTiterGlo 48 h; hit rate 0.23% among 320,000; further: % of control where 0% means no effect; nearly all actives have a fitted effect of over 45% in size
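Read-out: ATP-based luminescence (CellTiterGlo, 10 min ambient) reporting growth of fusion-defective ts yeast after 48 hours at 37C on glycerol/ethanol YPEG medium in the presence of compound.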
Active calls of the source: *; ? = inconclusive; . = no result given; ! = not confirmed by another sample. This is a sample that favours compounds with a hit; in the whole collection about 2.8% have one here. The call rests on the fitted dose curve; in most records, active means well fitted curve in the direction sought with a large enough effect; inconclusive means small, poorly fitted or top-dose-only effect, or another doubt; inactive means no such curve, though single readings can be large; an effect the other way counts as inactive or inconclusive. Potency means the concentration at half of the fitted maximal effect.

SMILES	GLP1R inv ag	BRCA1 expr up	HEK293 tox	GLP1R ag	Mito fusion yeast
COC(=O)c1ccc(-c2ccc(Cl)cc2)nc1C	10%	2µM*	-15%	0%	6%
CN(CC(=O)NCc1ccco1)S(=O)(=O)c1ccc2c(c1)c(=O)n(C)c(=O)n2C	9%	2%	1%	-2%	-3%
C=CCC1(CC=C)CCCN1C(=O)C1CCC(=O)N(CCc2ccc(Cl)cc2)C1 (configuration not stated)	?	19%	0%	-8%	3%
O=C(CSc1nnc2ccccn12)c1ccc2c(c1)OCCO2	-30%	7.1µM*	0%	-24%	-4%
Cc1cccnc1NC(=S)NC(=O)c1oc2ccccc2c1C	4.5µM*	2.8µM*	?	9%	1%
Cc1cc(C)cc(N(C(=O)c2nsc(Cl)c2Cl)C(C(=O)NC2CCCC2)c2ccc(O)cc2)c1 (configuration not stated)	4µM*	-78%	?	-14%	-3%
N#CC1=C(N)N=C(SCc2ccccc2)C(C(N)=O)C12CCCCC2 (configuration not stated)	0%	-17%	-17%	4%	-16%
COc1cccc(NC(=O)CN(C)C(=O)c2ccc(-c3ccc(Cl)cc3)o2)c1	?	9%	8%	1%	?
COc1ccc(F)cc1C(=O)C1CCCN(Cc2cn(C)c3ccccc23)C1 (configuration not stated)	3.5µM*	-46%	?	6%	-1%
O=C(CSc1nccc(-c2cccs2)n1)Nc1cccc(Cl)c1	-22%	-37%	6%	21%	29%
Cc1ccc(N2C(=O)N3[C@H](c4ccc(Cl)cc4)[C@@H]4C(=O)N(C5CCCCC5)C(=O)[C@@H]4[C@]3(Cc3ccccc3)C2=O)cc1	?	2%	-2%	-2%	2%
Cc1ccc(NC(=O)c2ccc3nsnc3c2)c(Cl)c1	1%	1µM*	-24%	-1%	6%
Cc1ccc(N(CC(=O)NCCSCc2ccco2)S(=O)(=O)c2ccc(F)cc2)cc1	?	-29%	5%	4%	-4%
Clc1ccc(CSC2=NCCCN2)cc1Cl	8.9µM*	-28%	-25%	-3%	7%
COc1ccc(NC(=O)c2ccc(OCC3CCCO3)cc2)cc1OC (configuration not stated)	5%	77%	5%	11%	-8%
COC(=O)c1ccc(CNC(=O)c2sccc2-c2ccccc2)cc1	-24%	-34%	16%	3%	.
CC(C(O)c1ccc(O)cc1)N1CCC(Cc2ccccc2)CC1 (configuration not stated)	?	-9%	-9%	0%	16µM*!
COc1cccc(NC(=O)CN2C(=O)NC(C)(C3CC3)C2=O)c1 (configuration not stated)	1%	4%	19%	-1%	.
Cc1ccccc1Nc1nc(N)nc(CSc2nc3ccccc3s2)n1	0%	1%	-3%	19%	20µM*
NS(=O)(=O)c1ccc2nc(NC(=O)C3CCCO3)sc2c1 (configuration not stated)	41%	41%	-5%	6%	-4%
COc1ccc(OCC(O)CNCCOc2ccccc2OC)c(C(C)(C)C)c1 (configuration not stated)	13µM*	-82%	1%	-1%	-31%
NC(=S)NNc1cccc(Cl)c1	1%	-1%	-6%	1%	5%
COc1ccccc1Nc1nc2ccccc2n2cnnc12	51%	1%	-15%	3%	8%
CCCCNc1c(-c2cccc(-c3ccc(OC)cc3)c2)nc2cc(C)ccn12	11µM*	-47%	2%	-9%	.
CCCCCCCCCCCCOS(=O)(=O)O	.	.	.	0%	.
COc1ccc(NC(=O)c2ccc(NC(=O)c3ccncc3)cc2)cc1	5%	3%	-7%	3%	4%
O=C(NCc1cccs1)c1cc(-c2ccccc2)on1	6%	5µM*	2%	-7%	-2%
CCN(c1ccccc1)c1nc2ccsc2c(=O)s1	?	34%	0%	21%	29%
Cc1cc2c(cc1C)C(c1ccccc1OC(C)C)CC(=O)N2 (configuration not stated)	10µM*	-56%	-22%	3%	4%
CS(=O)(=O)c1ccccc1COC(=O)Nc1ccc(Cl)cc1	-22%	61%	0%	-2%	-2%

Compound activity from PubChem BioAssay.
